Shown is part of a subset that was picked to be rich in hits.
Menin MLL FP FL: inhibitors of human menin-MLL interaction, wild-type MLL peptide; Fluorescence polarization, fluorescein-MLL peptide displacement from menin; FP activity change, % at 61.4 µM; 290,000 tested, under 10 active; active means well fitted curve in the direction sought with a large enough effect in the polarisation, not every such curve was filed as active; inconclusive means small, poorly fitted or top-dose-only effect, or effect the other way, or a change in a side signal; inactive means no such curve, though single readings can be large or run the other way; the % refers to the polarisation
ClpP mod: qHTS Assay for Activators of ClpP. 340,000 tested, 1.9% active. Potency, µM (top dose mostly 57.5 µM). purified B. subtilis ClpP, FRET peptide cleavage, 20 min; active means well fitted falling curve with a large enough effect; inconclusive means small, poorly fitted or top-dose-only effect; inactive means no such curve, though single readings can be large or run the other way; further: the source files actives as falling curves though it sought activators and does not explain the sign; nearly all actives have a fitted effect of over 65% in size
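ClpP 10 microg/mL final, pH 8 Tris/KCl buffer with BSA, glycerol, Tween-20; compound pinned in; FRET-FV substrate; RT 20 min; Ex320/Em430; ΔFRET vs ADEP 5.8 microM, DMSO, no enzyme.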
CXXC DNA block: inhibitors of human MLL CXXC domain-DNA interaction; Q03164; MLL-CXXC / FITC-HOXA9 DNA fluorescence polarization; Potency, µM (titrated, usually from 115 µM), most hits filed as inhibitors; 290,000 tested, 0.037% active; AID 2662; active means well fitted inhibition curve with a large enough effect in the polarisation, with a control signal flat, not every such curve was filed as active; inconclusive means small, poorly fitted or top-dose-only effect, or effect the other way, or a change in a side signal; inactive means no such curve, though single readings can be large or run the other way; the % refers to the polarisation
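Steps: dispense CXXC domain solution (7 uM) → pin compounds or unlabeled HOX-A9 DNA control → 5 min ambient → add FLSN-HOX-A9 solution (50 nM) → spin → 30 min ambient → fluorescence polarization. Tris pH 7.5/NaCl/DTT/BSA buffer.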
Menin MLL FP TR: displaces Texas Red mutant MLL peptide from human menin; O00255; Menin + Texas Red MLL mutant peptide, fluorescence polarization; Potency, µM (top dose mostly 61.6 µM), actives largely listed as inhibitors; 270,000 tested, 0.23% active; AID 1768; active means well fitted inhibition curve with a large enough effect in the polarisation, with a control signal flat, not every such curve was filed as active; inconclusive means small, poorly fitted or top-dose-only effect, or effect the other way, or a change in a side signal; inactive means no such curve, though single readings can be large or run the other way; the % refers to the polarisation
p53 reactivation: mutant p53 re-activation in reporter cells; H1299 p53-A138V BP100-luciferase reporter, luminescence, 24 h; Potency, µM (top dose mostly 92.2 µM), usual class: activators; 320,000 tested, 0.063% active; active means well fitted activation curve with a large enough effect; inconclusive means small, poorly fitted or top-dose-only effect; inactive means no such curve, though single readings can be large or run the other way; further: nearly all actives have a fitted effect of over 45% in size
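H1299 (p53-null), stable ts p53-A138V + BP100-Luc; 1000 cells/well, Opti-MEM/10% FBS; cpd 4 pt, 1:5; 24 h, 37 deg C, 5% CO2; detection reagent 10 min RT; luminescence.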
Hits are given with their value; n = inactive; u = inconclusive; x = not tested or not shown; ! = not confirmed by another sample; [ ] = remark or other dose.

SMILES | Menin MLL FP FL | ClpP mod | CXXC DNA block | Menin MLL FP TR | p53 reactivation
CC[N+](C)(C)CCN(Cc1ccc(Cl)cc1)c1ccccn1 | n | 28µM | n | n | n
CC(=O)Nc1ccc(S(=O)(=O)NNC(=O)c2cc3c4ccccc4n(C)c3s2)cc1 | n | 28µM | n | n | n
COc1ccc(C2C(C#N)=C(SCC(=O)Nc3ccc(C)cc3)NC3=C2C(=O)CC(C)(C)C3)cc1 (stereo not given) | n | 22µM | n | n | n
CCCCCCCCCCCCCCCCOCC(CO)OC (stereo not given) | n | x | x | n | x
CCOC(=O)c1cc(S(=O)(=O)NCc2ccc(OC)cc2)[nH]n1 | x | n | x | x | x
Cn1c(=N)c(S(=O)(=O)c2ccccc2)cc2c(=O)n3ccccc3nc21 | n | 7.9µM | n | n | n
CC(C)CC(=O)Nc1ccc2oc(-c3ccncc3)nc2c1 | n | u | n | n | n
CCOC(=O)N1CCN(C(=O)c2cn(CC(C)C)c(=O)c3c2c2ccccc2n3C)CC1 | n | 25µM | n | n | n
N#C/C(=C/c1ccc(N2CCCCCC2)o1)c1ccc(F)cc1 | x | 32µM | x | x | x
O=C(NC1CCCCCC1)c1nc2ncccn2n1 | n | 28µM | n | n | n
Cc1cccc(C(=O)Nc2ccc(-c3nc4ccccc4s3)cc2Cl)c1 | x | 25µM | x | x | x
COc1ccc2oc(-c3ccc(C)c(NC(=O)CSc4ccc(Cl)cc4)c3)nc2c1 | n | 11µM! | n | n | u
CCOc1ccccc1CNC(=O)c1cc(-c2ccc(Cl)s2)nc2ccccc12 | x | 28.2µM | x | x | x
COc1cc(Nc2nc(SCc3ccc(Cl)cc3)nc3ccccc23)cc(OC)c1 | x | 35.5µM | x | x | x
COc1cc2c(cc1OC)CN(C(=S)Nc1ccc(Cl)cc1)CC2 | n | n | n | x | n
CCCNc1nc(Nc2ccc([N+](=O)[O-])cc2)nc(N2CCOCC2)n1 | x | n | x | x | x
C#CC(C)OC(=O)Nc1cccc(Cl)c1 (stereo not given) | u | x | x | n | x
COc1ccccc1/C=C/C(=O)c1ccccc1 | n | n | n | n | 32µM
COc1ccnc(NCc2cccnc2)c1C#N | n | 32µM | n | n | n
CC12C=C(/C=C/c3ccccc3)C(C)(C1)C(c1ccccc1)CC2=O (stereo not given) | n[11.7 µM] | x | x | n[11.7 µM] | x
COc1cc(Nc2nc(SCc3cccc(Cl)c3)nc3ccccc23)cc(OC)c1 | x | 31.6µM | x | x | x
COc1ccc(C2=Nn3c(nnc3-c3ccccc3O)SC2)c(OC)c1 | n | x | x | n | x
COc1cc2c(cc1OC)C(c1cc3cc4c(cc3[nH]c1=O)OCO4)N(C(=O)C1CC1)CC2 (stereo not given) | n | 25µM | u | n | n
Cc1ccc(NC2=C(Cl)C(=O)c3ccccc3C2=O)cc1 | n | n | n | u | 5µM
CC1CCC2(CC1)NC(=O)N(CC(=O)c1ccc[nH]1)C2=O (stereo not given) | n | 28µM | n | x | n
SMILES | Menin MLL FP FL | ClpP mod | CXXC DNA block | Menin MLL FP TR | p53 reactivation
CC1CCCCN1CCNC(=O)c1ccc(Cn2c(SCc3ccccc3)nc3cccnc32)cc1 (stereo not given) | x | 25µM | x | x | x
CCN1CCN(c2cc(C)c3cc(NC(=O)c4cncc(Br)c4)ccc3n2)CC1 | n | 20µM | n | n | n
CC(=O)NC(Cc1ccc(O)cc1)C(=O)NCC(N)C(=O)c1ccccc1 (stereo not given) | x | n | x | x | x
C=CCNC(=O)N1CCCC(N2CCN(c3ccccc3OC)CC2)C1 (stereo not given) | n | 16µM | n | n | x
c1ccc2c(-c3nc4ccccc4[nH]3)cccc2c1 | x | n | x | x | x
NC(=O)c1c(NC(=O)c2cc(-c3ccc(F)cc3)on2)sc2c1CCCC2 | x | n | x | x | x
CC1=C(C)CC(c2ccccc2)C(C(=O)c2ccccc2O)C1 (stereo not given) | n[11.7 µM] | x | x | n[11.7 µM] | x
COc1ccc(C2C(C(=O)Nc3cccnc3)=C(C)Nc3nc(SCc4ccccc4)nn32)cc1 (stereo not given) | x | n | x | x | x
c1ccc2nc(-c3nc4ccccc4[nH]3)ccc2c1 | n | 32µM | n | n | n
O=C(C[n+]1ccccc1Br)c1ccc2c(c1)CCCC2 | x | n | x | x | x
C=C1c2cccc(C(F)(F)F)c2O[C@H](C(=O)OCC)C1OC (mixture of isomers) | n | x | x | n | x
c1coc(-c2nnc3n2C2(CCCC2)Cc2ccccc2-3)c1 | n | u | n | n | n
O=C(O)CCc1nn2c3ccccc3n(CCO)c2nc1=O | n | x | n | n | n
Nc1c(C(=O)NCC2CCCO2)c2nc3ccccc3nc2n1-c1ccccc1 (stereo not given) | n | 15.8µM | n | n | n
CCOC(=O)c1c(C)oc2nc(C)nc(Nc3cc(C)cc(C)c3)c12 | x | n | x | x | x
Cn1c(N2CCOCC2)nc(-c2ccccc2)c1-c1ccccc1 | n | 11µM | n | n | n
COc1ccc(NC(=O)CN(C)S(=O)(=O)c2ccc(C(=O)N3CCOCC3)s2)cc1 | x | n | x | x | x
COc1cccc(NC(=O)Cn2c(=O)n(-c3ccc(Cl)cc3)c(=O)c3sc4ccccc4c32)c1 | x | 31.6µM | x | x | x
CC(=O)Oc1cccc(C(=O)Nc2ccc3c(c2)C(=O)N(CC2CCCO2)C3=O)c1 (stereo not given) | x | 32µM | n | x | n
COc1cc2c(C#CCCCO)c(-c3ccc(C#N)cc3)oc(=O)c2cc1OC | x | 14µM | x | x | n
N#C/C(=C/c1ccc(N2CCCCCC2)o1)c1cccc(F)c1 | u | n | n | n | n
CN(c1ccccc1)S(=O)(=O)c1cccc(C(=O)Nc2cccc(C(=O)NC3CC3)c2)c1 | x | n | x | x | n
Cc1ccc2oc(-c3cccc(NC(=O)C4CCCO4)c3)nc2c1 (stereo not given) | n | 28µM | n | n | n
COCC(=O)NCCNc1nc2ccc(C)cc2cc1C | n | 28µM | n | n | n
CN1CCN(CC(=O)Nc2nnc(-c3cccs3)s2)CC1 | n | 22.4µM | n | n | n
SMILES | Menin MLL FP FL | ClpP mod | CXXC DNA block | Menin MLL FP TR | p53 reactivation
CCN(CC)Cc1c(O)ccc2c(=O)c(Oc3ccccc3OC)coc12 | n | 18µM | n | n | n
CCc1c(C)nc2cc(-c3cc(OC)cc(OC)c3)nn2c1N1CCCC1 | n | n | n | n | n
N=C(N)S/C=C\C(=O)O | n | x | x | n | x
OC1CCN(c2c3c(nc4cc(-c5cccc(F)c5)nn24)CCCC3)CC1 | n | n | n | n | n
COc1cc2[nH]c(=O)n(Cc3ccc(C(=O)NCC4CCCO4)cc3)c(=O)c2cc1OC (stereo not given) | n | 25µM | n | n | n
O=C(COC(=O)c1cc(-c2ccc(Cl)s2)nc2ccccc12)NCc1ccco1 | n | n | n | x | u
CCN(CC)c1ccc(/C=N/Nc2nc3ccccc3[nH]2)c(O)c1 | n | u | u | u | 17.8µM
COc1ccc(Cl)cc1-n1c(C)cc(C=O)c1C | n | 32µM | n | x | n
O=C(C[n+]1cccc2cc(Cl)ccc21)c1cccc([N+](=O)[O-])c1 | x | n | x | x | x
CN1CCN(CCCNC(=O)Cn2c(-c3cccs3)cc3ccccc32)CC1 | x | 11µM | x | x | x
COc1cccc(-n2c(=O)c3sc4ccccc4c3n(CC(=O)Nc3cccc(Cl)c3)c2=O)c1 | x | n | x | x | x
COc1ccccc1OCC(=O)NCC1(N(C)C)CCCCC1 | x | n | x | x | x
CCCCOCCCNc1ncnc2c1[nH]c1ccccc12 | n | 28.2µM | n | n | n
Brc1ccc[n+](CCc2ccccc2)c1 | x | n | x | x | x
O=C(Cn1c(=O)oc2cc(S(=O)(=O)N3CCCCCC3)ccc21)NC1CCCCCCC1 | n | n | n | n | n
